Screening data from PubChem BioAssay.
Most compounds without a hit are left out; they make up all but 6% or so of the library.
PLK1 PBD inh: blocks phosphopeptide binding to human PLK1 polo-box domain; P53350; Plk1 PBD binding of FITC phosphopeptide, fluorescence polarization; Potency, µM, inactives show max response, negative = inhibition, actives largely listed as inhibitors; actives 2.8% (n = 360,000); note: series mostly up to about 57 µM; nearly all actives have a fitted effect of over 65% in size
Target sequence (P53350 whole entry, looked up, the tested form may be a part): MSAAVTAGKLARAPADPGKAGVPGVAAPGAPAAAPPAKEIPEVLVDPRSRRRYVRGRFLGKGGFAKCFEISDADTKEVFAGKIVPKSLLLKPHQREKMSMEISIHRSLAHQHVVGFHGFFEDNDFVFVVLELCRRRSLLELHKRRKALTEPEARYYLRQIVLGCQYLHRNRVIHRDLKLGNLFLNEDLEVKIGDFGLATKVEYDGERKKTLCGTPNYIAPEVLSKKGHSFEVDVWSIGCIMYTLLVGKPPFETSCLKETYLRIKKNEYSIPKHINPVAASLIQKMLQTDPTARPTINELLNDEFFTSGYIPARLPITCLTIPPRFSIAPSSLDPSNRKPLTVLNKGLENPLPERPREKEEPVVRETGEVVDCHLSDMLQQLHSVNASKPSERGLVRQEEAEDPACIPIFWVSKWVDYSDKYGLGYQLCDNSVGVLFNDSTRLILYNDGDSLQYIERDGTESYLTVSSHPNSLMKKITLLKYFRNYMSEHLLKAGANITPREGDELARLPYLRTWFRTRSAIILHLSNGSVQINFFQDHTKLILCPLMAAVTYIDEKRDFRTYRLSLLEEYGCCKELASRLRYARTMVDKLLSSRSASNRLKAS
Tau ThT inhib: tau fibrillization inhibition (ThT binding); P10636; recombinant tau K18 P301L, heparin-induced fibrillization, ThT fluorescence; Potency, µM (highest dose often 57.4 µM), for inactives: at the highest dose activity, negative = inhibition, hits mostly inhibitors; actives 2.1% (n = 270,000); AID 1460; note: nearly all actives have a fitted effect of over 55% in size
Target sequence (P10636 561-689 P618L limits assumed): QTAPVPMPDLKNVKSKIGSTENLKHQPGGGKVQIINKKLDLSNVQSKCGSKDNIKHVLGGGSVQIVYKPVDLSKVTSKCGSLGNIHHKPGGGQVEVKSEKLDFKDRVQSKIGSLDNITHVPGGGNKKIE
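Recombinant human tau K18 fragment […] carrying P301L, 15 uM unlabeled plus 0.24 uM Alexa 594-labeled, was fibrillized with 20 uM heparin in 100 mM sodium acetate pH 7 for 6 hr at 37 C; 30 uM ThT fluorescence read after 1 hr.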
Tau fluor cs: counter-screen for tau fibril formation inhibitors; AID 1463; Potency, µM (highest dose often 57.7 µM), for the others: at the highest dose activity change, negative = decrease; tau K18 P301L Alexa594 fluorescence, heparin fibrillization; actives 0.93% (n = 280,000); note: nearly all actives have a fitted effect of over 55% in size
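Human K18 P301L tau (15 uM unlabeled plus 0.24 uM Alexa 594-labeled, final) in 100 mM sodium acetate pH 7 was mixed with compound and 20 uM heparin and incubated 6 hr at 37 C.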
Sfp PPTase inh: blocks B. subtilis Sfp PPTase activity; Biochemical Sfp PPTase activity, qHTS; AID 1490; actives 3.5% (n = 310,000); Potency, µM, without a hit: largest response in the series, negative = inhibition, usual class: inhibitors;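 note: the enzyme is Sfp with the accession as filed and its product quenches rhodamine fluorescence; 0% = enzyme reaction without inhibitor and -100% = no enzyme wells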
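Reaction rates are the 30-min fluorescence difference (ex 525, em 598 nm) in wells containing 15 nM Sfp, 5 uM rhodamine-CoA and 12.5 uM BHQ-2-YbbR at pH 7.6 with 10 mM MgCl2.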
Tau fibril FP: inhibitors of human tau fibril formation. K18 P301L tau heparin fibrillization, Alexa594 FP, 6 h. P10636. Potency, µM (titrated, usually from 57.7 µM), for the others: at the highest dose activity, negative = inhibition, actives largely listed as inhibitors. actives 0.39% (n = 280,000); note: nearly all actives have a fitted effect of over 55% in size
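Heparin (20 uM) drove fibril formation of recombinant tau K18 P301L, 15 uM unlabeled with 0.24 uM Alexa 594 label, for 6 hr at 37 C in 100 mM sodium acetate pH 7. Fluorescence polarization (555/632 nm) read 1 hr after 30 uM ThT.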
VDR inhibitor: vitamin D3 receptor (human) inhibition; P11473; AID 504847; actives 0.93% (n = 400,000); Potency, µM, inactives show max response, negative = inhibition, usual class: inhibitors; VDR-SRC2-3 peptide fluorescence polarization, 2 h
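Measured by FP: displacement of SRC2-3 coactivator peptide from VDR by library compounds, following a two-hour ambient incubation.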
Starred values were filed as active, the others as inactive; u = inconclusive; x = no result given; [ ] = another dose, or the depositor's remark. Calls come from the whole dose curve; as a rule, active = well fitted curve in the direction sought with a large enough effect; inconclusive = small, poorly fitted or top-dose-only effect, or another doubt; inactive = no such curve, though single readings can be large; an effect the other way counts as inactive or inconclusive. Unless noted, % is set by controls: 0 for no effect and ±100 for the full control effect; potency is the fitted concentration of half-maximal effect.

SMILES	PLK1 PBD inh	Tau ThT inhib	Tau fluor cs	Sfp PPTase inh	Tau fibril FP	VDR inhibitor
c1ccc(-c2nc(N3CCOCC3)c3ccccc3n2)nc1	-7.7%	-20.8%	-10.3%	14.1µM*	-6.2%	-5.9%
N#C/C(=C\c1ccc(C#N)cc1)C(=O)N1CCCC1	x	-6.9%	5.5%	u	12.5%	x
COc1ccccc1/C=C1\SC(=S)N(C(C(=O)O)c2ccccc2)C1=O (stereo not drawn)	23.8µM*	u	-2.3%	56.2µM*	-2.3%	-2.5%
O=C(O)C1CC=CCC1C(=O)Nc1ccc2c(c1)CCC2 (stereo not drawn)	0.0%	x	x	13.0%	x	11.2%
Cc1ccc(SCc2nc3ccccc3n2CC(=O)Nc2ccccc2)cc1	1.2%	-11.8%	-24.4%	50.1µM*	10.9%	-7.3%
CC(=O)NS(=O)(=O)c1ccc(NC(=O)c2ccc3c(c2)NC(=O)CS3)cc1	-17.8%	x	x	x	x	-1.9%
CCc1ccc2[nH]c(=O)c(CN(CC3CCCO3)C(=S)NCc3ccco3)cc2c1 (stereo not drawn)	-10.3%	x	-19.6%	3.55µM*	u	u
Cc1cccc(NC(=O)/C(C#N)=C/c2cccc([N+](=O)[O-])c2)n1	26.7µM*	x	x	3.1%	x	u
CCOC(=O)C(C)Sc1nnc(Cn2c(=O)sc3ccccc32)n1-c1ccccc1 (stereo not drawn)	u	-4.1%	-5.0%	79.4µM*	-1.7%	-37.5%
O=C(Nc1ccc2nsnc2c1)C1CC1	-21.4%	-7.9%	-11.4%	6.0%	-5.4%	-11.2%
COc1ccc(OC2C(=O)N(c3ccc(F)cc3)C2c2ccc(OC)c(OC)c2)cc1 (stereo not drawn)	1.9%	1.8%	-19.0%	0.6%	-4.6%	10.6%
CC1(C(=O)NS(=O)(=O)c2ccccc2Cl)CCN1C(=O)c1cccc2ccccc12 (stereo not drawn)	-1.3%	x	x	x	x	x
COc1ccc(Nc2cc(C)c3cc(NC(=O)Cc4c(F)cccc4Cl)ccc3n2)cc1	x	u	7.94µM*[quencher]	x	u	11.4%
CC(C)C[C@@H](CN1CCCC1CN1C(=S)NC[C@@H]1Cc1ccc(O)cc1)N1C[C@H](Cc2ccc(O)cc2)N(CCc2ccccc2)C1=S (stereo partly drawn)	-6.9%	x	x	x	x	-12.3%
Cc1cccc(CNC(=O)c2ccc(NC(=O)C3=CSCCO3)cc2)c1	26.7µM*	x	x	15.6%	x	u
COc1ccc(NC(=O)Cn2ncc3c([nH]c4ccccc43)c2=O)cc1Cl	x	10.2%	-0.1%	x	u	-5.8%
Cc1cccc(-c2cc3nc4c(c(NCc5ccco5)n3n2)CCCC4)c1	-6.7%	u	-27.5%	50.1µM*	-5.6%	1.7%
CCCN1CNc2c(c(=O)[nH]c(=S)n2CCc2ccc(Cl)cc2Cl)C1	x	x	x	x	x	-29.2%
CC(C)(C)[C@@H]1CCC(=O)N(CC[C@H](Sc2ccccc2)c2ccccc2)CC1	-14.2%	x	x	-29.8%	x	-12.4%
CCOc1cc(CN2CCN(c3ccc(C(C)=O)cc3)CC2)ccc1OC	-12.7%	u	-21.6%	79.4µM*	3.4%	-8.7%
O=c1oc2cc(O)ccc2cc1S(=O)(=O)c1ccccc1	-13.4%	x	x	6.1%	x	-7.1%
Cc1ccc(C(=O)Nc2nc(=O)n(C)s2)cc1	3.0%	5.6%	-2.0%	7.6%	-5.5%	-11.4%
O=[N+]([O-])c1ccc(COc2ccc(-c3[nH]ncc3-c3ccccc3)c(O)c2)cc1	5.1%	-6.0%	u	13.9%	u	-5.8%
CCc1ccc(NC(=O)CN2C(=O)C3(SCC(=O)N3c3ccccc3)c3ccccc32)cc1 (stereo not drawn)	x	6.1%	-22.7%	x	-18.0%	10.2%
Cc1ccc(N=C2NC(=O)/C(=C/c3cccn3C)S2)cc1	-2.5%	6.31µM*	u	7.4%	2.5%	-18.0%
SMILES	PLK1 PBD inh	Tau ThT inhib	Tau fluor cs	Sfp PPTase inh	Tau fibril FP	VDR inhibitor
Cn1c(N)c(C(=O)COC(=O)c2ccccc2C(=O)c2ccc(Cl)c([N+](=O)[O-])c2)c(=O)n(C)c1=O	-3.6%	x	x	x	x	-0.3%
Cc1ncc(CO)c(/C=N/NC(=S)Nc2ccc(Cl)c(Cl)c2)c1O	26.7µM*	u	25.1µM*[quencher]	50.1µM*	-2.7%	u
O=C(Nc1ccc(O)cc1)C1CC=CCC1 (stereo not drawn)	-3.8%	25.1µM*	28.2µM*[quencher]	-4.5%	u	-3.4%
CC(=O)c1cnc(-c2ccccc2Cl)s1	-5.5%	-0.5%	0.2%	13.7%	-4.2%	1.1%
CC(C)c1nc(SCC(=O)N2CCCc3ccccc32)c2c(=O)n(C)c(=O)n(C)c2n1	1.6%	u	-4.4%	44.7µM*	-9.5%	-4.5%
CC1=NN(c2nc(-c3ccc(C)cc3)cs2)C(=O)C1N=Nc1cccc(O)c1 (stereo not drawn)	4.74µM*	1.78µM*	u	-14.6%	-16.0%	79.4µM*
CCn1c2ccccc2c2cc(CN3CCN(Cc4cc(OC)c(O)c(OC)c4)CC3)ccc21	x	u	u	x	-3.5%	-15.3%
Cc1ccc(C(=O)Nc2cccc(C(F)(F)F)c2)cc1NC(=O)c1csc(-c2ccncc2)n1	-12.7%	-10.8%	-14.7%	20µM*	-9.4%	6.3%
Cc1ccc(Cl)c(OCCCN(C)Cc2ccccc2)c1	-12.3%	u	-21.4%	44.7µM*	8.7%	2.7%
Cc1ccc(/C=N/Nc2nncn2N)cc1	0.9%	x	x	39.8µM*	x	-12.0%
Cn1cnnc1Sc1ccc(/C=C/C(=O)c2ccc(O)cc2)cc1[N+](=O)[O-]	-21.6%	14.1µM*	u	-9.9%	1.5%	u
Cc1ccc(S(=O)(=O)N2C[C@H]3C(=O)C[C@@H](c4ccccc4)N(S(=O)(=O)c4ccc(C)cc4)[C@H]3C[C@H]2c2ccc(Cl)cc2)cc1	-8.2%	x	x	x	x	x
CC(C)C(=O)Nc1ccc(NC(=O)c2cccc3c(Br)cccc23)cc1	26.7µM*	x	x	7.4%	x	u
CNC(=O)C1Cc2c(-c3ccccc3Oc3ccccc3)ccnc2O1 (stereo not drawn)	-12.5%	x	x	x	x	x
COc1cccc(NC(=O)N(C)C[C@H]2OCc3cn(nn3)CCCC(=O)N([C@@H](C)CO)C[C@@H]2C)c1	-6.3%	x	x	x	x	x
CCOc1ccc(NC(=O)CC2C(=O)N(c3ccc(C)cc3)C(=O)N2C2CCCCC2)cc1 (stereo not drawn)	x	3.5%	u	x	-5.6%	-6.5%
CCOCCn1c(=O)c2c(nc3n2CC(C)CN3Cc2ccccc2)n(C)c1=O (stereo not drawn)	29.9µM*	x	x	-3.8%	x	-19.9%
O=C(CCc1nc2ccccc2c(=O)[nH]1)NCc1ccco1	-1.6%	-2.2%	-1.8%	8.1%	-3.0%	14.4%
Cc1ccc(/C=C2/SC(=S)N(CCCC(=O)Nc3ccc(O)cc3)C2=O)cc1	-2.4%	u	u	-9.0%	4.4%	17.8%
